Data on one sequence can be found in PMC7862700, “An all-to-all approach to the identification of sequence-specific readers for epigenetic DNA modifications on cytosine”.

What all share (assay): DAPPL (digital affinity profiling via proximity ligation, sequencing); 10 mM Tris-HCl pH 7.5, 50 mM NaCl, 1 mM DTT, 4% glycerol, room temperature, 30 min; GST-TFs on glutathione beads, 16-mer random dsDNA library, 0.1% formaldehyde crosslink after washing; high values mean tight binding
The target in experiment [1] is T1, FEV (Homo sapiens, UniProt Q99581 1-238).
T1 sequence: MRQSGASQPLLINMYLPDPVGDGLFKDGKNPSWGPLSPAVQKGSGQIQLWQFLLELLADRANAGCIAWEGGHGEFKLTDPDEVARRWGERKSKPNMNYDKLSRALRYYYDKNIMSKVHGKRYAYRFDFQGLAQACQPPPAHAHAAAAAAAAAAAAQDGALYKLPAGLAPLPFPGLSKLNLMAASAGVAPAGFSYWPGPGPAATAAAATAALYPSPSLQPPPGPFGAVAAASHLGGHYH
The following applies: protein: recombinant; tags: N-terminal GST; dsDNA, one strand shown. In short, it runs like this: (§1)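 Binding signal is each hexamer's read frequency for a factor divided by its frequency in the tag-only sample. The factors were GST-fused human transcription factors from yeast, captured on glutathione beads, DNA-barcoded and pooled with that sample. Pools were incubated with 200 nmole of a random double-stranded 16-mer DNA library in Tris/NaCl/DTT/glycerol buffer at room temperature for 30 min, then washed, crosslinked with 0.1% formaldehyde, proximity-ligated with BsaI/T4 ligase (1 h, 37 °C), PCR-amplified and sequenced on an Illumina NextSeq500.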

Experiment [2] has as its target ETV5 (Homo sapiens, UniProt P41161 1-510). The following applies: protein: recombinant; tags: N-terminal GST; dsDNA, one strand shown. In short, it runs like this:
as §1

For experiment [3], the target named is HSF1 (Homo sapiens, UniProt Q00613 1-529). The following applies: protein: recombinant; tags: N-terminal GST; chain copies: 3; dsDNA, one strand shown. Summed up: as §1
Sequence of HSF1 (Q00613 whole entry): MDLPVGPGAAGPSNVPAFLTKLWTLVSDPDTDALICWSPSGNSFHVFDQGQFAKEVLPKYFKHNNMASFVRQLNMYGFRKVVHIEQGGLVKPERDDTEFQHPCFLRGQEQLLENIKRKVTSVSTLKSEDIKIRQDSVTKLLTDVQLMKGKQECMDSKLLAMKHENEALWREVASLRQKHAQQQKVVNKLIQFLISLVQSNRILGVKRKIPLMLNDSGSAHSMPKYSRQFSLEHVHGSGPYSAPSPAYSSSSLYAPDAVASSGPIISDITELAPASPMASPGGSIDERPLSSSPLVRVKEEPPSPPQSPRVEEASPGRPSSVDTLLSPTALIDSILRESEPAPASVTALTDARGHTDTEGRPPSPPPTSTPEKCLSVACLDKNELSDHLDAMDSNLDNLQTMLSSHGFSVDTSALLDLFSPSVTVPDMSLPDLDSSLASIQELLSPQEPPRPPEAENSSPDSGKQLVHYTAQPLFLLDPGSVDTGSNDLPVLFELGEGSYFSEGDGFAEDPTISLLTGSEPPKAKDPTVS
For experiment [4], the target named is T2, SPIC (Homo sapiens, UniProt Q8N5J4 1-248).
T2 sequence: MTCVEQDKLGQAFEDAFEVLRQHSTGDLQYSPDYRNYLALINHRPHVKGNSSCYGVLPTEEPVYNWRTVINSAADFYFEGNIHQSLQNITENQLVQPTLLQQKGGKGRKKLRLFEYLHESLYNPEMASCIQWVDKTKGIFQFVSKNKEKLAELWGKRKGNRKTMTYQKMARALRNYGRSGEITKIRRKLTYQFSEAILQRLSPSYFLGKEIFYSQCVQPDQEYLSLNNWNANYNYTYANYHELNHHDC
The following applies: protein: recombinant; tags: N-terminal GST; dsDNA, one strand shown. In short, it runs like this:
as §1

Experiment [5] concerns the target ELF4 (Homo sapiens, UniProt Q99607 1-663). The note with it: protein: recombinant; tags: N-terminal GST; dsDNA, one strand shown. Summed up: as §1
The target in experiment [6] is T3, ELK4 (Homo sapiens, UniProt P28324-2 1-405).
T3 sequence: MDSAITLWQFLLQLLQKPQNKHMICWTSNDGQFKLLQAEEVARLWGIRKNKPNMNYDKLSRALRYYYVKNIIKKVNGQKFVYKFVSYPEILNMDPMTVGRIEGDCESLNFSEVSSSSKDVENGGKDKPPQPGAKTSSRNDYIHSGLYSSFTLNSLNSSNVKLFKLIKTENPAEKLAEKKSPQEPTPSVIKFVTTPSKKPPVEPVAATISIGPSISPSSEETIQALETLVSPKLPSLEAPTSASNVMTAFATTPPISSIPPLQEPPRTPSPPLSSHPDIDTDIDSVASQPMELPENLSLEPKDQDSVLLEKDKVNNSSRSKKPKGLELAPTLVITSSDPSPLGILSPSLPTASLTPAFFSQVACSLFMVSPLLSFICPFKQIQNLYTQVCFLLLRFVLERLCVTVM
The note with it: protein: recombinant; tags: N-terminal GST; dsDNA, one strand shown. In short, it runs like this:
as §1

Experiment [7] addresses T4, ETV2 (Homo sapiens, UniProt O00321 1-342).
T4 sequence: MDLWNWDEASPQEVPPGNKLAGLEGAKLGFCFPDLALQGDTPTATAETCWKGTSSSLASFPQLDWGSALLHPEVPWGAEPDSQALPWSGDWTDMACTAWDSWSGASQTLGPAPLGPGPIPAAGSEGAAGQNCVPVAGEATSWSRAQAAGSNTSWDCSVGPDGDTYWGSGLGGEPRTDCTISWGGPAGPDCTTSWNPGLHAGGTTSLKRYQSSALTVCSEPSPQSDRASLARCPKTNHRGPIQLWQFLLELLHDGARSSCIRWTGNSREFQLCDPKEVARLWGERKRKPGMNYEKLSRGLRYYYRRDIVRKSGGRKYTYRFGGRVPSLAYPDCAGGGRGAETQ
The note with it: protein: recombinant; tags: N-terminal GST; dsDNA, one strand shown. In short, it runs like this: as §1

For experiment [8], the target named is T5, ELF3 (Homo sapiens, UniProt P78545 1-371).
T5 sequence: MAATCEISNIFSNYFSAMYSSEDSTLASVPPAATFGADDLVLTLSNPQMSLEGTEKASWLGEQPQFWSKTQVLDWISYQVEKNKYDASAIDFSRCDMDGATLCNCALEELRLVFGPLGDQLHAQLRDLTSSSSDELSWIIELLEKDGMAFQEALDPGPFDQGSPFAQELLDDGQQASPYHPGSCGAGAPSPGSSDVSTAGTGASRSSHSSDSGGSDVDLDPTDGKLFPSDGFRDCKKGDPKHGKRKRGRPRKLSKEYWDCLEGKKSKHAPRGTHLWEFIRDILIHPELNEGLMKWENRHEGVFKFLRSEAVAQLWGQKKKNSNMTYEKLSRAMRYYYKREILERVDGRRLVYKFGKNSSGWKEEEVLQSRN
The note with it: protein: recombinant; tags: N-terminal GST; dsDNA, one strand shown. In short, it runs like this: as §1

Experiment [9] addresses CRX (Homo sapiens, UniProt O43186 1-299). The note with it: protein: recombinant; tags: N-terminal GST; dsDNA, one strand shown. In short, it runs like this: as §1
The target of experiment [10] is ETV1 (Homo sapiens, UniProt P50549 1-477). The note with it: protein: recombinant; tags: N-terminal GST; dsDNA, one strand shown. Summed up:
as §1

Experiment [11] concerns the target T6, ERF (Homo sapiens, UniProt P50548 1-548).
T6 sequence: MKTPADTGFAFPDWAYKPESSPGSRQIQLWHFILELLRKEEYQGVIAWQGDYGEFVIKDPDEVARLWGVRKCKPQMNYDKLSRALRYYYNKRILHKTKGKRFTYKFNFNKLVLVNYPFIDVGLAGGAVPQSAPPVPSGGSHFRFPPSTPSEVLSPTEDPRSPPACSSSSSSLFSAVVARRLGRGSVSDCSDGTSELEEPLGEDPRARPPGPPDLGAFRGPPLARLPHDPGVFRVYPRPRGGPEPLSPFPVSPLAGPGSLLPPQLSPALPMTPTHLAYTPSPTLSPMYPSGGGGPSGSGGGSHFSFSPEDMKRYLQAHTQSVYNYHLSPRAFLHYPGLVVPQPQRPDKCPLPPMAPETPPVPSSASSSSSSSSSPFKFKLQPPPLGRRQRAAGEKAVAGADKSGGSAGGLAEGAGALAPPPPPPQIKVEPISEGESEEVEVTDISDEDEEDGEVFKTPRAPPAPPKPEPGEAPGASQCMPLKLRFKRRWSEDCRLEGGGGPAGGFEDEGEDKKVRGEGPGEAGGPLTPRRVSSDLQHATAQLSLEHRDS
The note with it: protein: recombinant; tags: N-terminal GST; dsDNA, one strand shown. Summed up: as §1

Experiment [12] has as its target T7, ETV3L (Homo sapiens, UniProt Q6ZN32 1-361).
T7 sequence: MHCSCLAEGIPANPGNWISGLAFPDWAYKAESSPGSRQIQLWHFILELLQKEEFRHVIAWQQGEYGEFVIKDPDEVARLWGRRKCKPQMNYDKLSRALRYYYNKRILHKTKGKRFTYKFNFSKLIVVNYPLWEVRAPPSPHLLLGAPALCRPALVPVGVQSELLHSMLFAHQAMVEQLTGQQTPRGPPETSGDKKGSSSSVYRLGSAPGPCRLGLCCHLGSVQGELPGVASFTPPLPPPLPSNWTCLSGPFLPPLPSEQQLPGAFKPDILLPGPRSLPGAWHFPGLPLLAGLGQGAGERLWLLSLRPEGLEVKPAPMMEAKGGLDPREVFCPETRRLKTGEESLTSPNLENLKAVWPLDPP
The following applies: protein: recombinant; tags: N-terminal GST; dsDNA, one strand shown. In short, it runs like this: as §1

For experiment [13], the target named is T8, ETS2 (Homo sapiens, UniProt P15036 1-469).
T8 sequence: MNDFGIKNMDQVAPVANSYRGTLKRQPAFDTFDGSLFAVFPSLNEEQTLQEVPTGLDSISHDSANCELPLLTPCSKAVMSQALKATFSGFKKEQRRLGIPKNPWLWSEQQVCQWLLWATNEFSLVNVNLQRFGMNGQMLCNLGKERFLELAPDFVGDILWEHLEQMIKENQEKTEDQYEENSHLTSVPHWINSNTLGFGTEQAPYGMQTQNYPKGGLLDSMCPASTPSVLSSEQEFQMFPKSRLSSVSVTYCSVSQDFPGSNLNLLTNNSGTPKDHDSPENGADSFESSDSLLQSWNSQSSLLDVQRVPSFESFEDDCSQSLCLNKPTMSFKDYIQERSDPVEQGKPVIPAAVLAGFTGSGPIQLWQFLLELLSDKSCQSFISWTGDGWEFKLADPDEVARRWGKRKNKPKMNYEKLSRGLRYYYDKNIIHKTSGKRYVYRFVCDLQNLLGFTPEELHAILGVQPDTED
The following applies: protein: recombinant; tags: N-terminal GST; dsDNA, one strand shown. In short, it runs like this:
as §1

Experiment [14] concerns the target T9, SPDEF (Homo sapiens, UniProt O95238 1-335).
T9 sequence: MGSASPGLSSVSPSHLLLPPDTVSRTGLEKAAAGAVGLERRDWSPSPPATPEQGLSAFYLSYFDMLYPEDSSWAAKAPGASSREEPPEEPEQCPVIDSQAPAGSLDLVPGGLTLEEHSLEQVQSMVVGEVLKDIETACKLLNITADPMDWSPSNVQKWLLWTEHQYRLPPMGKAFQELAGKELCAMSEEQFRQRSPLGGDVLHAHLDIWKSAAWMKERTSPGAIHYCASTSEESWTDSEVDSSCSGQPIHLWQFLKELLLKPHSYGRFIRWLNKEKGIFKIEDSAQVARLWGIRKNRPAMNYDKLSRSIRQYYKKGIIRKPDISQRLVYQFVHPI
The following applies: protein: recombinant; tags: N-terminal GST; dsDNA, one strand shown. In short, it runs like this:
as §1

In experiment [15] the target is T10, ETV7 (Homo sapiens, UniProt Q9Y603 1-341).
T10 sequence: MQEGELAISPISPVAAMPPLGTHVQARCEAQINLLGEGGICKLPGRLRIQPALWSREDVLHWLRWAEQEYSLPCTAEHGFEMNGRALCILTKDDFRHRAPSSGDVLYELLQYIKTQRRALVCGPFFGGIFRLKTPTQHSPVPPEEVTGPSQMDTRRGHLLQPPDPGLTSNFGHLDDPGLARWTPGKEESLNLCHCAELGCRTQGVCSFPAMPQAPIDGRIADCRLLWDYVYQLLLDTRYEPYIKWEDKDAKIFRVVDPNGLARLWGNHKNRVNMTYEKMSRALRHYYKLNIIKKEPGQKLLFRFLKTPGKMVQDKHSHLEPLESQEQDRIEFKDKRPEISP
The note with it: protein: recombinant; tags: N-terminal GST; dsDNA, one strand shown. In short, it runs like this: as §1

In experiment [16] the target is T11, ELF5 (Homo sapiens, UniProt Q9UKW6-2 1-255).
T11 sequence: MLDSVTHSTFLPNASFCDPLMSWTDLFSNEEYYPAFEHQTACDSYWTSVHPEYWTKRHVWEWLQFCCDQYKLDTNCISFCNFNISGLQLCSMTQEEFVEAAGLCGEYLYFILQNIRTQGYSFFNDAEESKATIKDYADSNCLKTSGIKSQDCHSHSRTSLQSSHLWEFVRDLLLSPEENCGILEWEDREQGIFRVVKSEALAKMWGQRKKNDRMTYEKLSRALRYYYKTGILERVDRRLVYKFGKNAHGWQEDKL
The note with it: protein: recombinant; tags: N-terminal GST; dsDNA, one strand shown. Summed up: as §1

For experiment [17], the target named is T12, ETV3 (Homo sapiens, UniProt P41162-2 1-143).
T12 sequence: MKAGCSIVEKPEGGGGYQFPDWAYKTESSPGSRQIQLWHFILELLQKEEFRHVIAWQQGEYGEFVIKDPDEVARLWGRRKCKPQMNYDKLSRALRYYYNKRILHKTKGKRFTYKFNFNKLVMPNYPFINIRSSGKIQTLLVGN
The following applies: protein: recombinant; tags: N-terminal GST; dsDNA, one strand shown. In short, it runs like this: as §1

For experiment [18], the target named is ETV6 (Homo sapiens, UniProt P41212 1-452). The note with it: protein: recombinant; tags: N-terminal GST; dsDNA, one strand shown. Summed up:
as §1

Sequence of ETV6 (P41212 whole entry): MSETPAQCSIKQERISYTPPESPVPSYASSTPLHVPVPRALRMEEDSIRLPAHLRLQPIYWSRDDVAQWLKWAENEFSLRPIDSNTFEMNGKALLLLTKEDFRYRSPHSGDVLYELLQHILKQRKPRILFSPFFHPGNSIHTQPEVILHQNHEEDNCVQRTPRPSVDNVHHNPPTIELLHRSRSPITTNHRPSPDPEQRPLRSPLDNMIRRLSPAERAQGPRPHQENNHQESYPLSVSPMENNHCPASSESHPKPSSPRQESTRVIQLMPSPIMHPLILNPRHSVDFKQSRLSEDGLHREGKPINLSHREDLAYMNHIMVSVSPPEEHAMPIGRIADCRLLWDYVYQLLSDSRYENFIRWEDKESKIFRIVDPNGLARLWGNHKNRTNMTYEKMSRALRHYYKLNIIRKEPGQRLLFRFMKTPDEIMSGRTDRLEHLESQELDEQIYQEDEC
Sequence of ETV1 (P50549 whole entry): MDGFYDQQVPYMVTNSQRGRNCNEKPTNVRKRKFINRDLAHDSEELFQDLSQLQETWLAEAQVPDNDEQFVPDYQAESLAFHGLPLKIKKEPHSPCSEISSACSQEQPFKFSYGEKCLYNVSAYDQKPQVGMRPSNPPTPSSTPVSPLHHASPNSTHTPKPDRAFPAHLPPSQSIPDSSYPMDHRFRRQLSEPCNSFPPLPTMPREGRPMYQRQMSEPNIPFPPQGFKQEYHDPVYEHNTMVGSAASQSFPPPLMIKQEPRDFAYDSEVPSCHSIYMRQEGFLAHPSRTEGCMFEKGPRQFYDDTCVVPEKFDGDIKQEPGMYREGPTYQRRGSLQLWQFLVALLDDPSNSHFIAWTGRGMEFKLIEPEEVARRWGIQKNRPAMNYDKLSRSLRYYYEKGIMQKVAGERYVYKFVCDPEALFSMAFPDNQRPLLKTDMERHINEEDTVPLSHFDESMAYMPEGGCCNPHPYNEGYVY
Sequence of ETV5 (P41161 whole entry): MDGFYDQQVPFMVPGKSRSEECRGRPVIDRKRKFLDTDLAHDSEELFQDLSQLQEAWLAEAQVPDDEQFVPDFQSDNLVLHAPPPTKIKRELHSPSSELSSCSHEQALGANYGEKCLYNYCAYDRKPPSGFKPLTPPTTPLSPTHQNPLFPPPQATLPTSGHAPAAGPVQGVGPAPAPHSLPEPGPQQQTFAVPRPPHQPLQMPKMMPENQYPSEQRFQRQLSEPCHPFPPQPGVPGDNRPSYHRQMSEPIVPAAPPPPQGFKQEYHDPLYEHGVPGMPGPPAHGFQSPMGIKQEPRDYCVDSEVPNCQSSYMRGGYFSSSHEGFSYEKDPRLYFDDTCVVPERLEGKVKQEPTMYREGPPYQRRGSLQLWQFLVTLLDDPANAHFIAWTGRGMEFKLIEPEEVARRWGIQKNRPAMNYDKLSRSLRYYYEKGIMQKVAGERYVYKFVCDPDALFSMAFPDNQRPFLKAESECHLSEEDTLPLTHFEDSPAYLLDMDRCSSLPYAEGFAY
Sequence of CRX (O43186 whole entry): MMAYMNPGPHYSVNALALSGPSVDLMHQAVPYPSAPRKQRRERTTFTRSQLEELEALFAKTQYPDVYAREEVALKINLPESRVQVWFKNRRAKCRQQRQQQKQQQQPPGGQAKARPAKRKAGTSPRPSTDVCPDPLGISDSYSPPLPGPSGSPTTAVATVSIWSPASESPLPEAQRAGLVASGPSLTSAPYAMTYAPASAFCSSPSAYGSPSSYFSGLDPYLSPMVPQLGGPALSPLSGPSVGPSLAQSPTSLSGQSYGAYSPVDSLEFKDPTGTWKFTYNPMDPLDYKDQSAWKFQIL
Sequence of ELF4 (Q99607 whole entry): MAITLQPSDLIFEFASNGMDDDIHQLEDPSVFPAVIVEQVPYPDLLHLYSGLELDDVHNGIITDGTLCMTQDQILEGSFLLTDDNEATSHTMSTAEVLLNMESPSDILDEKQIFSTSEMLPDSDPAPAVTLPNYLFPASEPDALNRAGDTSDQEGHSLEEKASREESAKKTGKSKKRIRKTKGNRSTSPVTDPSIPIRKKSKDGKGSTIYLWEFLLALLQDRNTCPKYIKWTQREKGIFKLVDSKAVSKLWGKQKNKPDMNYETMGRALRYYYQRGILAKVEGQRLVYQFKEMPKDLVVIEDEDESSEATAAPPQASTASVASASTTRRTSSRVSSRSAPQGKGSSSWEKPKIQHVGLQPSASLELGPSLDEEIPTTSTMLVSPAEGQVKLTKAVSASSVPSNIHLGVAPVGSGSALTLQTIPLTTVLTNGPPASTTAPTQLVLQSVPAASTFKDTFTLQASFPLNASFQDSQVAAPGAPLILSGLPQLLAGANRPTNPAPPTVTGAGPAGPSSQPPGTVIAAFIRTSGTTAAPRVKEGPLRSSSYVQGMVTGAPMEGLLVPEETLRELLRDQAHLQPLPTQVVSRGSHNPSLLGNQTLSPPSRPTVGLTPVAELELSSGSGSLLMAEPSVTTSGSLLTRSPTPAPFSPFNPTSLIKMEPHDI

Consider CAAAAC, for which the binding signal in experiment [1] was 1.3 fold enrichment (6-mer frequency, TF over GST control); in experiment [2], 1.26 fold enrichment (6-mer frequency, TF over GST control); in [3], 1.05 fold enrichment (6-mer frequency, TF over GST control); in experiment [4], 1.23 fold enrichment (6-mer frequency, TF over GST control); in experiment [5], 1.34 fold enrichment (6-mer frequency, TF over GST control); in experiment [6], 1.28 fold enrichment (6-mer frequency, TF over GST control). In addition, the binding signal in experiment [7] is 1.24 fold enrichment (6-mer frequency, TF over GST control); in [8], 1.28 fold enrichment (6-mer frequency, TF over GST control); in experiment [9], 1.02 fold enrichment (6-mer frequency, TF over GST control); in experiment [10] it was 1.2 fold enrichment (6-mer frequency, TF over GST control); in experiment [11], 1.28 fold enrichment (6-mer frequency, TF over GST control); in experiment [12], 1.27 fold enrichment (6-mer frequency, TF over GST control). Moreover, the binding signal in experiment [13] was 1.27 fold enrichment (6-mer frequency, TF over GST control); in experiment [14], 1.23 fold enrichment (6-mer frequency, TF over GST control); in [15] it was 1.23 fold enrichment (6-mer frequency, TF over GST control); in experiment [16] it was 1.25 fold enrichment (6-mer frequency, TF over GST control); in experiment [17], 1.18 fold enrichment (6-mer frequency, TF over GST control); in [18], 1.33 fold enrichment (6-mer frequency, TF over GST control).
